# Assay results taken from the supplement of paper PMC10849652.
# The full data set covers some 8,800 targets. This sample favours those with a hit. About 0.5% of all pairs of compound and target were hits. A number with no mark means an inactive call.
# Compound: C1=CC=C(C=C1)[C@H](COC2=CC3=C(C=C2)NC(=O)N3)NC(=O)C4=CC=CN(C4=O)CC5=CC(=C(C=C5)F)F
# Experiment: log2 fold change, soluble protein after heating vs DMSO (PISA); higher = thermal stabilisation; K562 lysate, 10 uM; active = over 0.2 and 3.5 SD of the protein, either way, in both replicates (recomputed)
# Procedure, shortened: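 Following dounce homogenisation of K562 pellets in PBS pH 7.4 with 1 mM MgCl2, crude extract at 1 mg/mL protein was incubated for 30 min with 10 μM compound. Aliquots were then heated for 3 min over 48°C-58°C and pooled, NP-40 was added to 0.5% at 4°C, and soluble protein was recovered as the supernatant at 21,000xg for 90 min. Channel-sum-equalised TMTpro 16plex LC-MS/MS quantified this protein. Each value, from duplicates, is a log-two fold change in thermal stability relative to solvent controls.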
# Chain of UniProt Q14C86 (Q14C86 whole entry, looked up): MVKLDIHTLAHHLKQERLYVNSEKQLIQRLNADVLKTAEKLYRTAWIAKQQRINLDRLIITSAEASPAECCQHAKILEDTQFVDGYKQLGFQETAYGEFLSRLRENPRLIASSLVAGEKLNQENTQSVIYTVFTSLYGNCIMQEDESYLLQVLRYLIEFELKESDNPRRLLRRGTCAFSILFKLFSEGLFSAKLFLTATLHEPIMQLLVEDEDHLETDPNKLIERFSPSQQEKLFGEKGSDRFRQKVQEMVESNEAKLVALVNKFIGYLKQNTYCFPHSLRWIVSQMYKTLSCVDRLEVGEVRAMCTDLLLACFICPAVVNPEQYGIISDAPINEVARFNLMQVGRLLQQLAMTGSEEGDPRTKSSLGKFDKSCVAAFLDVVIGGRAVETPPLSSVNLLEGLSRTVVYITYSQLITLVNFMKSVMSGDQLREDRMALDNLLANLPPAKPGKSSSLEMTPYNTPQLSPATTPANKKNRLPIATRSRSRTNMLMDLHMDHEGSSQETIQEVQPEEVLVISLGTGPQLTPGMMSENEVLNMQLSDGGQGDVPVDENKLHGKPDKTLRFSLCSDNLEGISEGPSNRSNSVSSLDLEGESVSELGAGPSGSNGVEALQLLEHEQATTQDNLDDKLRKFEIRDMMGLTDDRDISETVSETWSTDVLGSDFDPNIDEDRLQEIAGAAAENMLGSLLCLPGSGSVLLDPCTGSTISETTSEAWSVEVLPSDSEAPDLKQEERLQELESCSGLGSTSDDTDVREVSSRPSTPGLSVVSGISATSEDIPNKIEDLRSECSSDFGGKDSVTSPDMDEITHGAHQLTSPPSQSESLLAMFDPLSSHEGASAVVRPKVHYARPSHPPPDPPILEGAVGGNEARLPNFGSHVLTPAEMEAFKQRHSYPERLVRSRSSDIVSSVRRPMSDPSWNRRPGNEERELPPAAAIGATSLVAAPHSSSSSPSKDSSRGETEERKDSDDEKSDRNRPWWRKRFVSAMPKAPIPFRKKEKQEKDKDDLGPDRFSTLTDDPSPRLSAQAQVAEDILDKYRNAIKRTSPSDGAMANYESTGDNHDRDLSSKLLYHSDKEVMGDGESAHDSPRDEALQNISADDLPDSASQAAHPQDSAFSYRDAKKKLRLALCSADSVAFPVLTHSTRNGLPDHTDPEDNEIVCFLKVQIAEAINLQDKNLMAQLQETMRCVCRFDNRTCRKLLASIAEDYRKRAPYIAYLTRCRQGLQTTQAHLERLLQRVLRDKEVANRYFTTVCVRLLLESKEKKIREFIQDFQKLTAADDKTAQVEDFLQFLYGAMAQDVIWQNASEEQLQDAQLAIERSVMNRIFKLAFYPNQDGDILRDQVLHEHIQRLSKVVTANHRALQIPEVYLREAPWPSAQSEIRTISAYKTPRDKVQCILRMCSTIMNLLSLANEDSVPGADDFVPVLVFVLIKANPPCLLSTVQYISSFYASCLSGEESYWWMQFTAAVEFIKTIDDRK
# Chain of UniProt Q8IY81 (Q8IY81 whole entry, looked up): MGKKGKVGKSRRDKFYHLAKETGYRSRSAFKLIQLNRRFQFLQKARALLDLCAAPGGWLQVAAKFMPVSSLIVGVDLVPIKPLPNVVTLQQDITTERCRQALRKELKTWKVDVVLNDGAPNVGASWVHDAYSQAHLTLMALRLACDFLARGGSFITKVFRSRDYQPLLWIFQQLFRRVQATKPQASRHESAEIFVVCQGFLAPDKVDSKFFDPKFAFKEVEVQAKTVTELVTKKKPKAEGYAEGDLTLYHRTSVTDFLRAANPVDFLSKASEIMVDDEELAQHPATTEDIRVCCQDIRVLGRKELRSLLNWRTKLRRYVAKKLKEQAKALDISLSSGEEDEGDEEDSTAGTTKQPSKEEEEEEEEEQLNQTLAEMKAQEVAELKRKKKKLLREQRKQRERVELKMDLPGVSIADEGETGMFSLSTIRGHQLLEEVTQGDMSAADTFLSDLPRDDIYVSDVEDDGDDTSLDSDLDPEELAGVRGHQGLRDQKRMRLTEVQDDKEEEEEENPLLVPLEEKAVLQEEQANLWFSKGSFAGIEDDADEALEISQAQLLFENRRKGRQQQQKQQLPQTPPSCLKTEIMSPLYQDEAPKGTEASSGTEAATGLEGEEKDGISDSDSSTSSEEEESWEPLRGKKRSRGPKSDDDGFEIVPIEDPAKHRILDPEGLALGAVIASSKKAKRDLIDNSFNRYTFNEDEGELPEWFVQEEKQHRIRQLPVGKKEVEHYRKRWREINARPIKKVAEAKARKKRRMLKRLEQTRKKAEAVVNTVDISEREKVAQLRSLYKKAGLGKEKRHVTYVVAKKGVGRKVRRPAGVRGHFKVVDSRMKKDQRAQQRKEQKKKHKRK
# Chain of UniProt Q9H790 (Q9H790 whole entry, looked up): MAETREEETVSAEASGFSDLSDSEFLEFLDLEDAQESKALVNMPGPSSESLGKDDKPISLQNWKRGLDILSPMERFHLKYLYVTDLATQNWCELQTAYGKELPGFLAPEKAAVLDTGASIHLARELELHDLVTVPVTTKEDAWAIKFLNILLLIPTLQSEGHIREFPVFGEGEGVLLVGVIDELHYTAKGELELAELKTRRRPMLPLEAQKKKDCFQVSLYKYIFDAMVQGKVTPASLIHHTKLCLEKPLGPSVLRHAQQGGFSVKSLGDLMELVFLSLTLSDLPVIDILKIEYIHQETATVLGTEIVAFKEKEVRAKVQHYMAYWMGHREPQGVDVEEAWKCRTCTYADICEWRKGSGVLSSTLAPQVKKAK
# Chain of UniProt P57678 (P57678 whole entry, looked up): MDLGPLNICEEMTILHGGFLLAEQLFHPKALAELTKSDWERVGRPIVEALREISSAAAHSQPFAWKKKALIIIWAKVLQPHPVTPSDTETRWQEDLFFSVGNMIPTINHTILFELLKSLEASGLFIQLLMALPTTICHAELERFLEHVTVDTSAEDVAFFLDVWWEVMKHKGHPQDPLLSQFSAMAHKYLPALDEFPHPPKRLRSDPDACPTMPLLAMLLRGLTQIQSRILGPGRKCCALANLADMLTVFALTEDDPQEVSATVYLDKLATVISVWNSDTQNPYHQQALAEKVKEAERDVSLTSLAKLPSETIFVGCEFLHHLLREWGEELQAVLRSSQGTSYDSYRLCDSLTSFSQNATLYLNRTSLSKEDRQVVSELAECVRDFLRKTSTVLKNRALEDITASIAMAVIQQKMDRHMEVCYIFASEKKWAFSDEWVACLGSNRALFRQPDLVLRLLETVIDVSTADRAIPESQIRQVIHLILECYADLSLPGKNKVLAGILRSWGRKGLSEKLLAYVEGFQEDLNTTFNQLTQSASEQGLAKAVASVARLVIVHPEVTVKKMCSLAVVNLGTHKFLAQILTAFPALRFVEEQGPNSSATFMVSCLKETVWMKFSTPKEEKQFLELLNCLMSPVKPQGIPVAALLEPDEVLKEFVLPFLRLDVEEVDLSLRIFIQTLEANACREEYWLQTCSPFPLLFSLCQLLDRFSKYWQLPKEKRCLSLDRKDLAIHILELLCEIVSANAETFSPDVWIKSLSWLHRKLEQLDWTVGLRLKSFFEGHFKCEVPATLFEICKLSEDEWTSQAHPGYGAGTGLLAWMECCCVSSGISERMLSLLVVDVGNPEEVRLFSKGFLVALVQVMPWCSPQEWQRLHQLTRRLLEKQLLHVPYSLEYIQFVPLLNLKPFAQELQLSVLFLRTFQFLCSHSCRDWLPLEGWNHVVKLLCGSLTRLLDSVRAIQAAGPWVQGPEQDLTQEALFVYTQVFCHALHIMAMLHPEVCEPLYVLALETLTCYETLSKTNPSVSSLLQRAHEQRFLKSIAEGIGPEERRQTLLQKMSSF
# Chain of UniProt P06241 (P06241 whole entry, looked up): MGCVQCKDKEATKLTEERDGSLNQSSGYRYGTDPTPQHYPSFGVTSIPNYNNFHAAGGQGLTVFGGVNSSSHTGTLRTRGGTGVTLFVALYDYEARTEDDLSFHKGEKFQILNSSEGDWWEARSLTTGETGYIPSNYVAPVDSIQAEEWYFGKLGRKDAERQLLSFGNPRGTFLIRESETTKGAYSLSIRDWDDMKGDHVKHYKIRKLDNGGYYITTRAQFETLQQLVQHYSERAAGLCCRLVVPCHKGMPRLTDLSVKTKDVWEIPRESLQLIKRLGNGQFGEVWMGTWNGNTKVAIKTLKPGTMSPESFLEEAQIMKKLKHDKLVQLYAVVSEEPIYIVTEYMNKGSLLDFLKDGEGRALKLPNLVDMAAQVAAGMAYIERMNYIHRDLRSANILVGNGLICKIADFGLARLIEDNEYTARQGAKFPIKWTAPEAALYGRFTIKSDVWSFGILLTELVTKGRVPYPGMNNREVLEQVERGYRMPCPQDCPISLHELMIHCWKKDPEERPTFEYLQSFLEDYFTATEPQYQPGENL
# Chain of UniProt Q96G46 (Q96G46 whole entry, looked up): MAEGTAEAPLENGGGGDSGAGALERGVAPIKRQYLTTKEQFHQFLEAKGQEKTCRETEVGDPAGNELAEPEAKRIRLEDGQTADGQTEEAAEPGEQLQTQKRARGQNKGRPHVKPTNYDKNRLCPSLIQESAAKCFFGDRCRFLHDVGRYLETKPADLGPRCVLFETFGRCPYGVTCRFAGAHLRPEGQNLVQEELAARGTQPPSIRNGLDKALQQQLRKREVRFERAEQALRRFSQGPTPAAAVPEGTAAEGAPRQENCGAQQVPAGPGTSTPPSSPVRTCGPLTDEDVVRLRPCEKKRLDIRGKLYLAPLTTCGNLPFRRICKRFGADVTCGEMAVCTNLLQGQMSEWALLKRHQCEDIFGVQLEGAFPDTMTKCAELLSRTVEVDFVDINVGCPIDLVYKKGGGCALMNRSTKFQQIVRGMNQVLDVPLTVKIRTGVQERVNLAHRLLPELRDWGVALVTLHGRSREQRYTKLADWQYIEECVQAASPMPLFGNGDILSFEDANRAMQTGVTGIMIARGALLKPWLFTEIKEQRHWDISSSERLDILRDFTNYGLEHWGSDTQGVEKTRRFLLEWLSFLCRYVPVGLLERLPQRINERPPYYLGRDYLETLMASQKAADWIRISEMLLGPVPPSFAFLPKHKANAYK
# Chain of UniProt O43768 (O43768 whole entry, looked up): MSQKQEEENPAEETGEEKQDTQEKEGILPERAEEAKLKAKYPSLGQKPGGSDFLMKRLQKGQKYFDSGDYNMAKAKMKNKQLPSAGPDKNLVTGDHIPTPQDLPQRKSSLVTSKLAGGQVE
row,Target,log2 fold change
1,ESPL1 (UniProt Q14674),0.016
2,FCHO1 (UniProt O14526),-0.026
3,GALNT2 (UniProt Q10471),0.018
4,EPN2 (UniProt O95208),-0.012
5,DUS3L (UniProt Q96G46),0.084
6,EIF2B4 (UniProt Q9UI10),0.028
7,FAM120B (UniProt Q96EK7),0.034
8,FTL (UniProt P02792),-0.067
9,"EEF1A1, A0A087WVQ9",-0.053
10,GAPVD1 isoform 6 (UniProt Q14C86),-0.013
11,ENSA isoform 3 (UniProt O43768),0.037
12,EXO5 (UniProt Q9H790),0.033
13,FYCO1 isoform 4 (UniProt Q9BQS8),0.01
14,GEMIN5 (UniProt Q8TEQ6),-0.015
15,EWSR1 (UniProt H7BY36),-0.079
16,DUSP22 isoform 2 (UniProt Q9NRW4),0.05
17,ECH1 (UniProt Q13011),-0.059
18,GEMIN4 (UniProt P57678),-0.036

row,Target,log2 fold change
1,FYN (UniProt P06241),-0.323
2,EMP3 (UniProt P54852),0.026
3,GAPVD1 (UniProt Q14C86),0.036
4,EXTL2 (UniProt Q9UBQ6),0.208
5,FBXO30 (UniProt Q8TB52),-0.034
6,EHD2 (UniProt Q9NZN4),-0.074
7,FBXO22 (UniProt Q8NEZ5),-0.007
8,FOXJ3 (UniProt Q9UPW0),0.004
9,EEF1A1P5 (UniProt Q5VTE0),0.006
10,ERAL1 (UniProt O75616),-0.048
11,FASTKD5 (UniProt Q7L8L6),-0.168
12,FAM83D (UniProt Q9H4H8),-0.021
13,ESYT2 (UniProt H7BXI1),0.004
14,DTYMK (UniProt P23919),-0.041
15,FTSJ1 (UniProt Q9UET6),0.016
16,DSN1 (UniProt Q9H410),-0.012
17,FTSJ3 (UniProt Q8IY81),0.022
18,DST (UniProt Q03001),-0.002
